Most compounds without a hit are left out; they make up all but 2.5% or so of the library.
Cruzain Triton: blocks cruzain activity in presence of Triton detergent; Potency, µM, usual class: inhibitors; hit rate 0.43% among 200,000; purified cruzain, Z-FR-AMC fluorescence, 0.01% Triton; P25779; note: nearly all actives have a fitted effect of over 40% in size
Target sequence (P25779 123-467 limits assumed): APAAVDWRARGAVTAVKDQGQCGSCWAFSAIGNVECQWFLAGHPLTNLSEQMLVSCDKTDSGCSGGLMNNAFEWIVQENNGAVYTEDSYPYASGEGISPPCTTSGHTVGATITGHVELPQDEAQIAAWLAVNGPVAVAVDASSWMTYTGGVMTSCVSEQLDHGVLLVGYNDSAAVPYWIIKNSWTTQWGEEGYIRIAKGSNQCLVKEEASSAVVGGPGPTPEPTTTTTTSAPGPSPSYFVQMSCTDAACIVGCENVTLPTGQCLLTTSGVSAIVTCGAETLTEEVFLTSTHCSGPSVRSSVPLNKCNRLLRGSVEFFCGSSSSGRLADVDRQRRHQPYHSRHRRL
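Detergent-containing run (0.01% Triton X-100) in acetate buffer pH 5.5 with 5 mM DTT: enzyme at 1.5 nM final, 15 min compound preincubation at room temperature, then 2 uM Z-FR-AMC substrate. Activity taken as 60 s fluorescence increase at 360/450 nm.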
Cruzain noTriton: inhibitors of Trypanosoma cruzi cruzain without detergent; Potency, µM, actives largely listed as inhibitors; purified cruzain, Z-FR-AMC fluorescence, no detergent; hit rate 2.3% among 200,000; P25779; note: nearly all actives have a fitted effect of over 40% in size
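Purified cruzain at 1.5 nM, pre-incubated 15 min with compound at room temperature in 100 mM sodium acetate pH 5.5, 5 mM DTT, 0.00005% Triton X-100. Reaction started with 2 uM Z-FR-AMC; AMC fluorescence increase over 60 s gives rate.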
Hits are given with their value; . = inactive; ? = inconclusive. Calls come from the whole dose curve; as a rule, active = well fitted curve in the direction sought with a large enough effect; inconclusive = small, poorly fitted or top-dose-only effect, or another doubt; inactive = no such curve, though single readings can be large; an effect the other way counts as inactive or inconclusive.

SMILES	Cruzain Triton	Cruzain noTriton
COc1cc(OC)c(Nc2cc(C)nc3ncnn23)cc1Cl	.	.
COc1ccc(NC(=O)c2ccc3c(c2)N(Cc2cccc(Cl)c2)C(=O)c2ccccc2S3(=O)=O)cc1Cl	.	3.2µM
O=S(=O)(c1ccc(Cl)cc1)N1CCN(c2nc(-c3cccs3)nc3ccccc23)CC1	.	10µM
CCOc1ccccc1-c1nc(-c2ccc(NC(=O)Cc3ccc(OC)cc3)cc2)no1	.	7.9µM
O=C(CSc1oc(-c2ccccc2)nc1S(=O)(=O)c1ccccc1)c1ccccc1	.	?
O=C(CSc1nc(-c2cccs2)cc(C(F)(F)F)n1)NCc1ccco1	.	.
Fc1cc(F)c2ncc3c(-c4ccccc4)nn(-c4cccc(Cl)c4)c3c2c1	.	.
Cc1ccc(NC(=O)Cn2c(=O)n(Cc3nc(-c4ccccc4)no3)c(=O)c3cc4c(cc32)OCO4)cc1F	.	13µM
N#C/C(=C/c1ccc(O)cc1)c1nc(-c2ccc(-c3ccccc3)cc2)cs1	.	.
COCCCn1c(=O)c2sccc2n2c(CCCC(=O)Nc3cccc(OC)c3)nnc12	.	.
Cc1cccc2c1N(Cc1ccccc1OCCC(C)C)C(=O)C2=O	.	.
Cc1nc2ncnn2c(C)c1CCC(=O)N1CCN(c2ccccc2)CC1	.	.
O=C(/C=C\c1ccc2c(c1)OCO2)Nc1c2c(nn1-c1ccc(Cl)cc1)CSC2	.	25.1µM
CC(=O)c1sc(N/N=C\c2ccc(Br)cc2)nc1C	.	?
COc1ccccc1-c1ccc2ncnc(NCCN3CCOCC3)c2c1	.	.
CCCOc1ccc(-c2nc(C#N)c(N3CCc4ccccc4C3)o2)cc1	25µM	.
Cc1nc(N)sc1-c1csc(Nc2ccc(Cl)cn2)n1	28.2µM	15.8µM
Cc1ccc(S(=O)(=O)c2cc3c(=O)n4cc(C)ccc4nc3n(CC3CCCO3)c2=N)cc1 (configuration not stated)	.	.
ONC(=Nc1ccc(Cl)cc1)c1ccc(Cl)cc1	.	.
CCCN1CCCc2cc(CN(CCCN3CCOCC3)C(=O)Nc3ccc(CC)cc3)ccc21	.	.
Cc1ccc(/C=C/C(=O)NC2CCCCCCC2)o1	22µM	20µM
CCCSC1=NC2(CCN(C(=O)NC3CCCCC3)CC2)N=C1c1ccc(OC)cc1	.	.
CCc1ccccc1NC(=O)Cn1nc(CC)n2c(cc3sccc32)c1=O	.	.
O=C(NCc1ccccc1)c1ccc2nccnc2c1	.	.
COc1ccc(-c2nc(-c3ccccc3)oc2Nc2c(C)cccc2C)cc1	.	.
SMILES	Cruzain Triton	Cruzain noTriton
Cc1ccccc1-c1cncnc1NCc1ccccc1	.	.
CN[C@@H]1[C@H](O[C@H]2[C@@H](O[C@@H]3[C@@H](O)[C@@H](O)[C@@H](N=C(N)N)[C@@H](O)[C@@H]3N=C(N)N)O[C@@H](C)[C@]2(O)CO)O[C@H](CO)[C@@H](O)[C@@H]1O	.	.
COc1cc(NC(=O)CN2C(=O)NC(C)(c3ccc4ccccc4c3)C2=O)c(C)cc1[N+](=O)[O-] (configuration not stated)	.	20µM
COc1ccc(Cl)cc1NC(=O)CSc1nc(=O)n(Cc2ccco2)c2c1CCC2	.	.
COc1ccc(-c2nc(-c3ccccc3)c(NC(C)(C)C)o2)cc1	.	.
COC(=O)NC(=S)Nc1ccc(Oc2ccc(Cl)cc2Cl)c(Cl)c1	.	25.1µM
O=C(Nc1ccc(OC(F)(F)F)cc1)C(Cc1ccccc1)NS(=O)(=O)c1cccc2nsnc12 (configuration not stated)	.	.
Cc1ccc(CSC2=Nc3sccc3C3=NC(=O)CN23)cc1	.	20µM
O=c1[nH]ccc2c(S(=O)(=O)N3CCCNCC3)cccc12	.	?
O=C(Oc1ccc(N(Cc2cccs2)C2=NS(=O)(=O)c3ccccc32)cc1)c1ccco1	.	.
Cc1cccc(CC(=O)NC2CC(=O)N(c3ccccc3)C2)c1 (configuration not stated)	.	.
Cc1ccc(-n2c(=O)c3oc4ccccc4c3n(Cc3cccc(F)c3)c2=O)cc1C	.	?
CC1CC1C(=O)OCc1cc(=O)n2cc(Br)ccc2n1 (configuration not stated)	.	.
Cc1ccc(C(=O)Cn2nnc3c(sc4nc5c(c(-c6ccccc6)c43)CCC5)c2=O)cc1	.	20µM
